The values below come from PubChem BioAssay.

Each structure is given as a SMILES string. Activity calls are given as the source filed them.

One test deals with Albumin (Bos taurus) (UniProt P02769). As to the kind of experiment: compounds binding labelled BSA control protein – biochemical, small-molecule microarray, Alexa647 label, 635/667 nm fluorescence, artefact control for SMM control protein annotation, profiling panel (AID 1118).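 Also: score merges 667 nm emission intensity and signal-to-noise per printed compound spot.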 The conditions noted are these: BSA-A647 binding, fluorescence 635 nm, higher = more signal.
Sequence of Albumin (Bos taurus) (P02769 whole entry, looked up): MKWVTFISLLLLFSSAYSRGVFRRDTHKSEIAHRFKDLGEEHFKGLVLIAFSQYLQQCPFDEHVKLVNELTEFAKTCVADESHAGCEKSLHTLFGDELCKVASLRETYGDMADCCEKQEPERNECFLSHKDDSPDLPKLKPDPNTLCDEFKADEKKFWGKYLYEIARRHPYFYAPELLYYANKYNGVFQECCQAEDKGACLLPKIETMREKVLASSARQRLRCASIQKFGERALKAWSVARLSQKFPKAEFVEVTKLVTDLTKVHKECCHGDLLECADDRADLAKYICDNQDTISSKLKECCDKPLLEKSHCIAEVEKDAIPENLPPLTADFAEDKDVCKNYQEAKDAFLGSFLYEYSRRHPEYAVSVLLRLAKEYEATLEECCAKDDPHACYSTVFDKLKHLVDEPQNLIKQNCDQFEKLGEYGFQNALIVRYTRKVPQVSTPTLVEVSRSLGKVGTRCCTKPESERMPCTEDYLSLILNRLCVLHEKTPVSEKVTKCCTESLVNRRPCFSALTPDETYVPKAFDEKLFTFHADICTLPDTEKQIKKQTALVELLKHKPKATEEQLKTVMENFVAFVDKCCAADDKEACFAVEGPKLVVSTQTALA
Test [1] in a line: probe aXIP binding to arrayed compounds – biochemical, NeuroSMM set, 635/667 nm fluorescence, primary screen (AID 1119).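 Also: probe is the protein aXip251-270 applied at 1 µg/mL to compound-printed slides; binding of probe to printed compounds measured as 667 nm fluorescence plus signal to noise.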 The conditions noted are these: small-molecule microarray, higher = more signal, called active from +8 up or from −8 down.
The nature of test [2]: probe aNOTCH3 binding on compound microarray – biochemical, small-molecule microarray, 635/667 nm fluorescence, primary screen (AID 1120).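 Also: probe is a biotin-tagged antibody raised against NOTCH3 rather than NOTCH3 protein; score merges spot fluorescence near 667 nm with spot signal to noise.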 The conditions noted are these: higher = more signal.
Test [3] in a line: probe aNOTCH2 binding on compound microarray – biochemical, small-molecule microarray, 635/667 nm fluorescence, primary screen (AID 1121).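 Also: score merges feature fluorescence read at 667 nm with its signal to noise.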 The conditions noted are these: higher = more signal.
Test [4] concerns the target Carbonic anhydrase 2 (Homo sapiens) (UniProt P00918). As to the kind of experiment: compounds binding carbonic anhydrase 2 – biochemical, small-molecule microarray, Alexa647-labelled CAII, profiling panel (AID 1122). The conditions noted are these: CAII-A647 binding fluorescence, higher = more signal.
The nature of test [5]: COS7 lysate on small-molecule microarray, probe aHis, 635 nm (AID 1123).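 Also: z-score combines 667nm fluorescence intensity with signal-to-noise per printed compound spot.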 The conditions noted are these: COS7 cell lysate, fluorescence, higher = more signal.
The nature of test [6]: probe aLAP1 signal on lysate-treated microarray – cell lysate, small-molecule microarray, COS7 lysate, primary screen (AID 1124).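 Also: lysate comes from COS7 cells expressing LAP1 and is applied at 0.3 µg/mL; score merges spot fluorescence near 667 nm with signal-to-noise over triplicate slides.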 The conditions noted are these: probe aLAP1, fluorescence, higher = more signal.
For a further test, the system named is Sam68 (KHDRBS1). Description: compounds binding KHDRBS1 protein – biochemical, small-molecule microarray, 635 nm fluorescence, primary screen (AID 1125).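 Also: score merges 667 nm channel intensity with signal to noise over triplicate slides.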 The conditions noted are these: higher = more signal.
The test system of test [7] is Chordin-like protein 2 (CHRDL2). Description: compounds binding chordin-like 2 – biochemical, small-molecule microarray, 635 nm fluorescence, primary screen (AID 1126).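 Also: printed compound slides probed with Chrdl2 protein at 4 µg/mL for 1 h at 4 C; score merges 667 nm emission intensity with signal to noise over three replicate slides.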 The conditions noted are these: fluorescence 635 nm, higher = more signal.
Test [8] concerns the target Concanavalin-A (Canavalia ensiformis) (UniProt P02866). Description: compounds binding concanavalin A lectin – biochemical, small-molecule microarray, Alexa647 label, 635 nm, artefact control for SMM control protein annotation, primary screen (AID 1127).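 Also: z combines 667 nm emission intensity with signal-to-noise across three replicate slides.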 The conditions noted are these: ConA-A647 binding fluorescence, higher = more signal.
The nature of test [9]: compounds binding Alexa647 anti-His antibody – biochemical, small-molecule microarray, 635 nm fluorescence, artefact control for SMM control protein annotation, primary screen (AID 1128).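 Also: score merges feature fluorescence with signal-to-noise for each printed compound spot.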 The conditions noted are these: higher = more signal.
The test system of test [10] is Human papillomavirus type 1a E7 protein (residues 1-88). As to the kind of experiment: HPV1a E7 small-molecule binders, primary screen, biochemical, small-molecule microarray, residues 1-88, 635 nm (AID 1129). The conditions noted are these: small-molecule microarray binding, fluorescence 635 nm; higher = more signal.
In test [11] the target is Focal adhesion kinase 1 (Homo sapiens) (UniProt Q05397). Description: PTK2 protein binding on printed compound slides – biochemical, small-molecule microarray, 635/667 nm fluorescence, BSA, DTT, primary screen (AID 1130).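 Also: composite of spot emission at 667 nm and signal to noise over triplicate slides.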 The conditions noted are these: 635 nm fluorescence, higher = more signal.
Sequence of Focal adhesion kinase 1 (Homo sapiens) (Q05397 whole entry, looked up): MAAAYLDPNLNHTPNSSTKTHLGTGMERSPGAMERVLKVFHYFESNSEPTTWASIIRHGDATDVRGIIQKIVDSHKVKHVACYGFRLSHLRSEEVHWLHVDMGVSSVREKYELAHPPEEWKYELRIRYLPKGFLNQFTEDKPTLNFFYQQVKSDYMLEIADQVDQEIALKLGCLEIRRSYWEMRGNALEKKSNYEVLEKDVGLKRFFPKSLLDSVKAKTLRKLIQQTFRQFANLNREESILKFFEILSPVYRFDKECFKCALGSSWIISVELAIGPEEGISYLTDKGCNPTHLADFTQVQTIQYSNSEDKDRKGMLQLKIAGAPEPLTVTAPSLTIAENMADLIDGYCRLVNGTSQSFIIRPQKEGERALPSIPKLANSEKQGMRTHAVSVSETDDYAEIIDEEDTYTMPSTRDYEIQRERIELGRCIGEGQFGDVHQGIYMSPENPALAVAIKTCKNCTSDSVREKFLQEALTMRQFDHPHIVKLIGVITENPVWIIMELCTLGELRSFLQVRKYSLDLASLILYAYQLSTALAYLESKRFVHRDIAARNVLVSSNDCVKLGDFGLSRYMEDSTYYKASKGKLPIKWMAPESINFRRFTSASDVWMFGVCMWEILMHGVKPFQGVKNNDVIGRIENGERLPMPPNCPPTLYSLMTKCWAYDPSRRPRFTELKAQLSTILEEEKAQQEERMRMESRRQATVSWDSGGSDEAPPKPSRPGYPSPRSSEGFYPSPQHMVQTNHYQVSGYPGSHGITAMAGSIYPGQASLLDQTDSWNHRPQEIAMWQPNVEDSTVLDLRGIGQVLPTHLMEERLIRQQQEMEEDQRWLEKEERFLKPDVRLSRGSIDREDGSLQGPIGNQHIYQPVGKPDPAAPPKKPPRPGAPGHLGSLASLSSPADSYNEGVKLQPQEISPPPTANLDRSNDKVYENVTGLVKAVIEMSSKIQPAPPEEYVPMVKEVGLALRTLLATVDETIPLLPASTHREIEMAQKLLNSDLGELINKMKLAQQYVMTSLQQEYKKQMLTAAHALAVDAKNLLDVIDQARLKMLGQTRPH
Test [12] concerns Fibrinogen (Alexa647-labelled). Description: Alexa647-fibrinogen binding to printed small molecules – biochemical, small-molecule microarray, 635/667 nm fluorescence, artefact control for SMM control-protein annotation, profiling panel (AID 1131).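 Also: z-score merges 667 nm fluorescence with per-spot signal-to-noise over triplicate slides.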 The conditions noted are these: fibrinogen-A647 binding fluorescence, higher = more signal.
Test [13] deals with Follistatin (Homo sapiens) (UniProt P19883). As to the kind of experiment: FST protein binding to printed compounds – biochemical, small-molecule microarray, 635/667 nm fluorescence, primary screen (AID 1132). The conditions noted are these: 635 nm fluorescence, higher = more signal.
Sequence of Follistatin (Homo sapiens) (P19883 whole entry, looked up): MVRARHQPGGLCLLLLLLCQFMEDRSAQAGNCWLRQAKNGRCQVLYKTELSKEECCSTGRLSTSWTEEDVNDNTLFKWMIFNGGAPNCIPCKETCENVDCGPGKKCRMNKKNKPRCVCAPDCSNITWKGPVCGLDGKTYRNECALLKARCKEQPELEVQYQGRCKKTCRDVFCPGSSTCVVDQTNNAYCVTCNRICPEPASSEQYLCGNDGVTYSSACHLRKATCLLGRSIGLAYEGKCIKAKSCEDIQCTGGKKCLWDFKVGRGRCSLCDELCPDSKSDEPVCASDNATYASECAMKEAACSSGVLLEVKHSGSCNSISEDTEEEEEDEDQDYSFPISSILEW
In test [14] the target is Fibroblast growth factor 2 (Homo sapiens) (UniProt P09038). Description: basic fibroblast growth factor binding to printed compounds – biochemical, small-molecule microarray, 635/667 nm fluorescence, primary screen (AID 1133). The conditions noted are these: FGF2, fluorescence 635/667, higher = more signal.
Sequence of Fibroblast growth factor 2 (Homo sapiens) (P09038 whole entry, looked up): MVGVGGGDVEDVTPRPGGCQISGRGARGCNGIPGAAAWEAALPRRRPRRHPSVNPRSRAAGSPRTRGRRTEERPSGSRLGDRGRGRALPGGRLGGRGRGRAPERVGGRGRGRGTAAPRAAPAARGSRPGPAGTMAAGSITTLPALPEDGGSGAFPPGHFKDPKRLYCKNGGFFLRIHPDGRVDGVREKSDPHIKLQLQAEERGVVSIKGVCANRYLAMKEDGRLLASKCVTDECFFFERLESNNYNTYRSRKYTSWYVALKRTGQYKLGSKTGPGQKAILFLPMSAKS
The nature of test [15]: JC-1 mitochondrial potential readout, lung cancer cells – cell-based, A549, JC-1 fluorescence, basal, 24 h, 100 nL, profiling panel (AID 1138).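 Also: A549 lung adenocarcinoma cells under basal conditions with no added stimulus; test concentration not given here.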 The conditions noted are these: higher = more signal.
The test system of another test is Lefty1. As to the kind of experiment: Lefty1 protein binding to printed compounds – biochemical, small-molecule microarray, 635/667 nm fluorescence, primary screen (AID 1139). The conditions noted are these: fluorescence 635/667, higher = more signal.
Test [16] concerns wheat germ agglutinin (Triticum aestivum), Alexa647-labelled. Description: Alexa647-WGA lectin binding to printed small molecules – biochemical, small-molecule microarray, 635/667 nm fluorescence, artefact control for SMM control-protein annotation, profiling panel (AID 1140).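 Also: score merges 667 nm feature emission with signal to noise over triplicate slides.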 The conditions noted are these: WGA-A647 binding, 635 nm fluorescence, higher = more signal.
In test [17] the target is Luciferin 4-monooxygenase (Photinus pyralis) (UniProt P08659). Description: inhibition of purified Photinus pyralis luciferase – biochemical, luminescence, purified enzyme, 2006 set, primary screen (AID 1141).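 Also: cell-free assay with purified firefly luciferase at 100 ng per well in PBS; test concentration not given here.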 The conditions noted are these: purified firefly luciferase, SteadyGlo luminescence, 30 min; higher = more signal, called active from +8 up or from −8 down.
Sequence of Luciferin 4-monooxygenase (Photinus pyralis) (P08659 whole entry, looked up): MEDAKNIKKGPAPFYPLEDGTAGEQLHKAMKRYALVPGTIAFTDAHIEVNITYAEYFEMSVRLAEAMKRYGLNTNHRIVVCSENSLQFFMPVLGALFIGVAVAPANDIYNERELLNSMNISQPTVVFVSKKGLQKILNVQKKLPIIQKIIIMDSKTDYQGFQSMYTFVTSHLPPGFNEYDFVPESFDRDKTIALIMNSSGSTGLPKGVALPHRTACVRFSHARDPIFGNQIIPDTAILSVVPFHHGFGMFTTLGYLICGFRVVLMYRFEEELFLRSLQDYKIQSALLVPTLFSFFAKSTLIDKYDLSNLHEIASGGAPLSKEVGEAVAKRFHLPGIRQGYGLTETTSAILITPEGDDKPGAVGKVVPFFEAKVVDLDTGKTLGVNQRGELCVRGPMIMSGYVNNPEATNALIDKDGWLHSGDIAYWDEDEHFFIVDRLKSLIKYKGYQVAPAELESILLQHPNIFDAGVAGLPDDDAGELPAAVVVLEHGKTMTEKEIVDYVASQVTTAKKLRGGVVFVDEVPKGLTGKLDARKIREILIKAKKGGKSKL

Sequence of Concanavalin-A (Canavalia ensiformis) (P02866 whole entry, looked up): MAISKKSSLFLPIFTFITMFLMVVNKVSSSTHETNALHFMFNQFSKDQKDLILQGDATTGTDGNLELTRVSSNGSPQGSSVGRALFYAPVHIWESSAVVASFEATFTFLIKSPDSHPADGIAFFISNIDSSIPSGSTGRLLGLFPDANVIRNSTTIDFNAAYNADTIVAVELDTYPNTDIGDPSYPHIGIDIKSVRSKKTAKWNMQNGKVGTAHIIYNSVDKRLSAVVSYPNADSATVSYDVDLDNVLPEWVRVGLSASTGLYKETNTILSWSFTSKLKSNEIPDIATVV

Consider `CC(=O)OCC1C2CC[C@H]3C(OCc4ccc(F)cc4C(F)(F)F)OC[C@]4(C)[C@H]3C2=C(CN4C(=O)OC(C)(C)C)[C@H](C)C1COC(C)=O` (stereo not given in full), for which the composite z-score with Albumin (Bos taurus) was 0.349; in [2] it was 0.16; in [3], 0.117; in test [4], 0.807; in test [5] it was 0.826; in test [6] it was 0.95. For the same compound, the composite z-score is 0.0524 in the test on Sam68 (KHDRBS1); -1.86 in test [7]; 1.12 in test [8]; 1.14 in test [9]; -0.267 in test [10]; 0.0527 in [11]. Also, the composite z-score is 0.783 in test [12]; -0.603 in test [13]; -1.66 in [14]; -0.372 with Lefty1; 0.517 in test [16]. In addition, the composite Z-score in test [1] was -0.342 (inactive). Besides, the z-score in test [15] is 1.71; in test [17], 1.62 (inactive).
Consider `C=CCNC(=O)[C@H]1[C@@H]2C(=O)O[C@@H](c3ccccc3)[C@@H](c3ccccc3)N2[C@@H](c2ccc(OCCO)cc2)[C@]12C(=O)Nc1ccc(C#CC3(O)CCCCCC3)cc12`, for which the composite z-score with Albumin (Bos taurus) was 0.483; in test [2] it was 0.257; in test [3], 0.0111; in test [4], 0.184; in test [5], 1.29; in test [6] it was 1.09. The composite z-score came out at 1.34 with Sam68 (KHDRBS1); 0.721 in test [7]; 1.13 in [8]; 1.26 in test [9]; 1.18 in [10]; 0.358 in [11]. For the same compound, the composite z-score turned out to be 0.932 in test [12]; 1.14 in test [13]; 1.13 in test [14]; 1.3 in the test with Lefty1; 0.651 in test [16]. Further, in test [1], the composite Z-score was 0.238 (inactive). For the same compound, the z-score is 0.38 in test [15] and -1.96 (inactive) in test [17].
Consider `[N-]=[N+]=Nc1ccccc1C[C@]1(C(=O)N2CCOCC2)N=C(c2ccc(OCCCO)cc2)O[C@H]1c1ccccc1N=[N+]=[N-]`, for which the composite z-score with Albumin (Bos taurus) is 0.832; in test [2], 0.472; in test [3] it was -0.14; in [4] it was 0.648; in [5], 3.09; in test [6], 0.654. The composite z-score amounted to 1.28 in the test on Sam68 (KHDRBS1); 0.86 in [7]; 1.15 in [8]; 2.37 in test [9]; 1.19 in test [10]; 1.08 in test [11]. Besides, the composite z-score in test [12] worked out at 0.96; in [13], 1.41; in test [14] it was 1.79; in the test with Lefty1 it was 1.41; in test [16] it was 0.97. For the same compound, in [1], the composite Z-score was 0.317 (inactive). In addition, the results for the z-score in test [15] and in test [17] were 0.268 and -4.36 (inactive), respectively.
`CC(C)NC(=O)[C@@H]1c2ccccc2C(=O)N(Cc2ccccc2C(F)(F)F)[C@H]1c1ccc(CO)cc1`: the composite z-score is -0.273 with Albumin (Bos taurus); -0.0144 in [2]; -0.0901 in test [3]; 0.726 in [4]; 0.725 in [5]; 0.647 in [6]. For the same compound, the composite z-score was -0.0631 in the test with Sam68 (KHDRBS1); -0.585 in test [7]; -0.329 in [8]; -0.403 in [9]; -0.358 in test [10]; -0.156 in test [11]. Further, the composite z-score in [12] is -0.55; in test [13] it was 0.471; in [14], 0.232; with Lefty1 it was -1.5; in test [16], 0.145. Besides, the composite Z-score in test [1] was -0.483 (inactive). The z-score is -0.18 in test [15] and 0.681 (inactive) in test [17].
